From publication PMC7862700, “An all-to-all approach to the identification of sequence-specific readers for epigenetic DNA modifications on cytosine”

Tests used:
Assay in all cases: DAPPL (digital affinity profiling via proximity ligation, sequencing); 10 mM Tris-HCl pH 7.5, 50 mM NaCl, 1 mM DTT, 4% glycerol, room temperature, 30 min; GST-TFs on glutathione beads, 16-mer random dsDNA library, 0.1% formaldehyde crosslink after washing; high values mean tight binding
FLI1 = molecular target: T1, FLI1 (Homo sapiens, UniProt Q01543 1-452); details: protein: recombinant; tags: N-terminal GST; dsDNA, one strand shown
T1 sequence: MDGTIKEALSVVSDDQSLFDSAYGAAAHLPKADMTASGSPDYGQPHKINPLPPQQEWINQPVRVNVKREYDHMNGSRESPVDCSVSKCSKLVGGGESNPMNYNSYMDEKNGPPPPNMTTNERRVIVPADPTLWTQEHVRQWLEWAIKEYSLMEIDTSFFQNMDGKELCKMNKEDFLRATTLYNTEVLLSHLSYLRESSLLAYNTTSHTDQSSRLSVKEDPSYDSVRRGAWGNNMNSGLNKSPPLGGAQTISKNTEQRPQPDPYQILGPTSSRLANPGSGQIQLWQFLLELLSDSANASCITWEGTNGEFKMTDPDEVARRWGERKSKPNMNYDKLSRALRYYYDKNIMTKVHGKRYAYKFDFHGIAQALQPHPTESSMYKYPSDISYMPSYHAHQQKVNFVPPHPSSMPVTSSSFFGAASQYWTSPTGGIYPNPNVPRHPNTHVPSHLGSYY
In short: (§1)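 A tag-only sample was pooled with DNA-barcoded human transcription factors that had been expressed in yeast as GST fusions and captured on glutathione beads. The pools were incubated for 30 min at room temperature with 200 nmole of a random double-stranded 16-mer DNA library in Tris/NaCl/DTT/glycerol buffer, then washed, crosslinked with 0.1% formaldehyde, proximity-ligated (BsaI/T4 ligase, 1 h, 37 °C), PCR-amplified and sequenced on an Illumina NextSeq500. Binding signal is each hexamer's read frequency for a factor divided by its frequency for the tag-only sample.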

ELK1 = molecular target: T2, ELK1 (Homo sapiens, UniProt P19419 1-428); details: protein: recombinant; tags: N-terminal GST; dsDNA, one strand shown
T2 sequence: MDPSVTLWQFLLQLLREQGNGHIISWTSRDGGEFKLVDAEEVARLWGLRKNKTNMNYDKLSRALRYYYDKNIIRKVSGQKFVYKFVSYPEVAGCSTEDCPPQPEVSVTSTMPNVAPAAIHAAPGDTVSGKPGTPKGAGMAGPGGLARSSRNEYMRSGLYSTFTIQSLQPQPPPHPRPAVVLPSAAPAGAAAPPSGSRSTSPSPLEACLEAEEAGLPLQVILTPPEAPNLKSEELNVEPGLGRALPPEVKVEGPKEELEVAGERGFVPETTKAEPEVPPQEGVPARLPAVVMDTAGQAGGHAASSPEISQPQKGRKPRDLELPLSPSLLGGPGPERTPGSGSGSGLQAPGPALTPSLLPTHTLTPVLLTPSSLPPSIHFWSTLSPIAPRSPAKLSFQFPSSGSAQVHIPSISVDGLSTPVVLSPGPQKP
In short: as §1

GABPA = molecular target: T3, GABPA (Homo sapiens, UniProt Q06546 1-454); details: protein: recombinant; tags: N-terminal GST; dsDNA, one strand shown
T3 sequence: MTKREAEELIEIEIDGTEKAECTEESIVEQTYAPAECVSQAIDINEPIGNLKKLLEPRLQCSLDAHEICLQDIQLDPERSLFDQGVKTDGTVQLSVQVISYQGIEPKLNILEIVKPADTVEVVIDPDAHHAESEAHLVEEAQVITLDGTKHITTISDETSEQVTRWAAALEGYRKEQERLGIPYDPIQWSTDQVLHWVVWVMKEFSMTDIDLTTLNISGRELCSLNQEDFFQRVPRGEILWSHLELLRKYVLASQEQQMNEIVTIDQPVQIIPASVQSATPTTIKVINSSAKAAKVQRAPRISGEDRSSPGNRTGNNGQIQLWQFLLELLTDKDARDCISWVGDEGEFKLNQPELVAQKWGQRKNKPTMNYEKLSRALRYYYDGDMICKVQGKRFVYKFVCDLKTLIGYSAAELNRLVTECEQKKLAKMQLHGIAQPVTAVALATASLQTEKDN
In short: as §1

ERG = molecular target: T4, ERG (Homo sapiens, UniProt P11308 1-479); details: protein: recombinant; tags: N-terminal GST; dsDNA, one strand shown
T4 sequence: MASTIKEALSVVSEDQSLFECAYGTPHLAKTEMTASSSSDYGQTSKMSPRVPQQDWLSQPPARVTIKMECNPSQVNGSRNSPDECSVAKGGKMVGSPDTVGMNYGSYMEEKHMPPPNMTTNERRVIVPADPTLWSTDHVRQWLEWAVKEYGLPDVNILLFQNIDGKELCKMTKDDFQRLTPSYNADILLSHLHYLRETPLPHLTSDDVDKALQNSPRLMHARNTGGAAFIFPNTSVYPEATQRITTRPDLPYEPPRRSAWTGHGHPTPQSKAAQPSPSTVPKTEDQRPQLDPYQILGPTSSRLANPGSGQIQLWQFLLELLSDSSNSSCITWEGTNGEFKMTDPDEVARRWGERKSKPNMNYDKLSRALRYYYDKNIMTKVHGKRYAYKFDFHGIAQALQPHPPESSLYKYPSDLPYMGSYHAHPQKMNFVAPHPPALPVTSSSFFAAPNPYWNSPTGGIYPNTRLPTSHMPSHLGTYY
In short: as §1

ELF1 = ELF1 (Homo sapiens, UniProt P32519 1-619); details: protein: recombinant; tags: N-terminal GST; dsDNA, one strand shown
ELF1, sequence (P32519 whole entry): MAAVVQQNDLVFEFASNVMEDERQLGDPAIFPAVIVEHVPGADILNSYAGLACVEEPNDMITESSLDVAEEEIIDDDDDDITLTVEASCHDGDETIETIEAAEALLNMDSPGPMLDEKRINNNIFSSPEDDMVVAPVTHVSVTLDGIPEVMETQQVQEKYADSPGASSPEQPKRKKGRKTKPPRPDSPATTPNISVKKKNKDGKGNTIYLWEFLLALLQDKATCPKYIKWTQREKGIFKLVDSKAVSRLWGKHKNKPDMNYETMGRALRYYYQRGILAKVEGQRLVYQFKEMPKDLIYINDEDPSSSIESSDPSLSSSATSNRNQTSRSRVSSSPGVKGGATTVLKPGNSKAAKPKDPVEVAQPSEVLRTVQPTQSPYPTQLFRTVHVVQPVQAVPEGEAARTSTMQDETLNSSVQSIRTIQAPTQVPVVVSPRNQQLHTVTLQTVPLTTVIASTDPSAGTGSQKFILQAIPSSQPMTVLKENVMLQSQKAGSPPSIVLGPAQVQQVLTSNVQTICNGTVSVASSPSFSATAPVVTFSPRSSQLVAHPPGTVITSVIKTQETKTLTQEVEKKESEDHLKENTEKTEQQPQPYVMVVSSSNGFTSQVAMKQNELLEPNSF
In short: as §1

EHF = molecular target: T5, EHF (Homo sapiens, UniProt Q9NZC4 1-300); details: protein: recombinant; tags: N-terminal GST; dsDNA, one strand shown
T5 sequence: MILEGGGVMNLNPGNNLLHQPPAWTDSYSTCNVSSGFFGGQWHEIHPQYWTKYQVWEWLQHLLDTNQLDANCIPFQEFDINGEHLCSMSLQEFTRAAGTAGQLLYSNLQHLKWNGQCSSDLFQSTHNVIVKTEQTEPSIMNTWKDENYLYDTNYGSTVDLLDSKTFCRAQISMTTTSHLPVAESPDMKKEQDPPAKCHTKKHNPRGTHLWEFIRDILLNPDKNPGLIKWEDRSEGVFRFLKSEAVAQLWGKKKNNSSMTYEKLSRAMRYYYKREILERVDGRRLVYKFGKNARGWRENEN
In short: as §1

SPI1 = SPI1 (Homo sapiens, UniProt P17947 1-270); details: protein: recombinant; tags: N-terminal GST; dsDNA, one strand shown
In short: as §1

SPIB = SPIB (Homo sapiens, UniProt Q01892 1-262); details: protein: recombinant; tags: N-terminal GST; dsDNA, one strand shown
SPIB, sequence (Q01892 whole entry): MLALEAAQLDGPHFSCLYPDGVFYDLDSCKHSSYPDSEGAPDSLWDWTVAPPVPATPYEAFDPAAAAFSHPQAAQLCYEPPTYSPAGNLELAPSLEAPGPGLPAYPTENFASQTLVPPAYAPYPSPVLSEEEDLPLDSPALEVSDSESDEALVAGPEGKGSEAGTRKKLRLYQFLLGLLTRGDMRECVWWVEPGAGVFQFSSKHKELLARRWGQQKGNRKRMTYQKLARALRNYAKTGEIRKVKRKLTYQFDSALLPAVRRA
In short: as §1

ELK3 = molecular target: T6, ELK3 (Homo sapiens, UniProt P41970 1-407); details: protein: recombinant; tags: N-terminal GST; dsDNA, one strand shown
T6 sequence: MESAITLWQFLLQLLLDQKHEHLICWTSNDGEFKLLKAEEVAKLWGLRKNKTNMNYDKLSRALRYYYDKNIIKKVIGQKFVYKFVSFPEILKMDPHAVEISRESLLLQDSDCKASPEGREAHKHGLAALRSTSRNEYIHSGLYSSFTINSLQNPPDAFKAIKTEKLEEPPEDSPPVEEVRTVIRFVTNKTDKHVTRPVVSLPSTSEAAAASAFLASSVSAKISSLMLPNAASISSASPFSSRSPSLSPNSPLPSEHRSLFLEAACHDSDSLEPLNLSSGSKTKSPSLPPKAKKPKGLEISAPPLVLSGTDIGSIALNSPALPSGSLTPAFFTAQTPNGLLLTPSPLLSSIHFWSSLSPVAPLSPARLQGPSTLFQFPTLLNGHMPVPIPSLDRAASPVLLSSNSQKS
In short: as §1

FEV = molecular target: T7, FEV (Homo sapiens, UniProt Q99581 1-238); details: protein: recombinant; tags: N-terminal GST; dsDNA, one strand shown
T7 sequence: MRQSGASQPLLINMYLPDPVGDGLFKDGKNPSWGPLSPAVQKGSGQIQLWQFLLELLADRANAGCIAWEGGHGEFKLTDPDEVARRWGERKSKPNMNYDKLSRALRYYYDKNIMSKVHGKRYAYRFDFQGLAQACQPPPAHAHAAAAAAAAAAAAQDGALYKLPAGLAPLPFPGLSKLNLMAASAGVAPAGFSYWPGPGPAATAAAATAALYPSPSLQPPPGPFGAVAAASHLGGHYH
In short: as §1

ETV5 = ETV5 (Homo sapiens, UniProt P41161 1-510); details: protein: recombinant; tags: N-terminal GST; dsDNA, one strand shown
ETV5, sequence (P41161 whole entry): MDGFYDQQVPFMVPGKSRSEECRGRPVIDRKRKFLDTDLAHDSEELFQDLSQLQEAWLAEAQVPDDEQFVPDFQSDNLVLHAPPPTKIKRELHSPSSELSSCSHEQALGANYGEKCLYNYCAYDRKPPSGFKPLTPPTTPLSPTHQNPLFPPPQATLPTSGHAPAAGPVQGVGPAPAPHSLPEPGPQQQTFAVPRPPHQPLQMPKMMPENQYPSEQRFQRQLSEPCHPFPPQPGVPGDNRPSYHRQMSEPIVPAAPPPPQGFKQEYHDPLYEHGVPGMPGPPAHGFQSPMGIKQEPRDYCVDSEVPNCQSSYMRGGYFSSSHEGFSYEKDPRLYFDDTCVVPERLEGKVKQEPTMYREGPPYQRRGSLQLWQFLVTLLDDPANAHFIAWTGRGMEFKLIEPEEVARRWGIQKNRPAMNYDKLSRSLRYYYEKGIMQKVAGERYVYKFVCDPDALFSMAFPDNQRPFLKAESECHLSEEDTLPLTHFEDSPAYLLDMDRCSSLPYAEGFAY
In short: as §1

HSF1 = HSF1 (Homo sapiens, UniProt Q00613 1-529); details: protein: recombinant; tags: N-terminal GST; chain copies: 3; dsDNA, one strand shown
HSF1, sequence (Q00613 whole entry): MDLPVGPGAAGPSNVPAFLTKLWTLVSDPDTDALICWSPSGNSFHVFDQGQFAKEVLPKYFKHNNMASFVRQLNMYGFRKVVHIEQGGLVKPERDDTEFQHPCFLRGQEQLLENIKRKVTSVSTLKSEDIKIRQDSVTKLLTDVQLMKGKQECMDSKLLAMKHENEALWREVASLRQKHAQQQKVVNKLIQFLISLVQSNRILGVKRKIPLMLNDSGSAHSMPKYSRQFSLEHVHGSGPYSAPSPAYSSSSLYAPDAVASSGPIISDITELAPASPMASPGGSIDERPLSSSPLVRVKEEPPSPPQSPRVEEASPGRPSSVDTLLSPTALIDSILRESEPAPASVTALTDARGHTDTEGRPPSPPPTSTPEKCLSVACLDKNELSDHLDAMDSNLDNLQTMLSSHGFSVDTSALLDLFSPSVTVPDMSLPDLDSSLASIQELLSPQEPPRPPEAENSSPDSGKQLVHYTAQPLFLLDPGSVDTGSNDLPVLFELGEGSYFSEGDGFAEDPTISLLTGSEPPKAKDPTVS
In short: as §1

SPIC = molecular target: T8, SPIC (Homo sapiens, UniProt Q8N5J4 1-248); details: protein: recombinant; tags: N-terminal GST; dsDNA, one strand shown
T8 sequence: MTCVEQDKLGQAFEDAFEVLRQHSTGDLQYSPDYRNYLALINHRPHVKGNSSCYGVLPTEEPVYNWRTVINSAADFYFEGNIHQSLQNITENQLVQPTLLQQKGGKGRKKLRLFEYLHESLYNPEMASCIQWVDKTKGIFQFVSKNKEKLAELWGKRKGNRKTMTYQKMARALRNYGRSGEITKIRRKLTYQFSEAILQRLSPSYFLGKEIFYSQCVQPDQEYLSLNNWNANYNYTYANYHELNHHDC
In short: as §1

ELF4 = ELF4 (Homo sapiens, UniProt Q99607 1-663); details: protein: recombinant; tags: N-terminal GST; dsDNA, one strand shown
ELF4, sequence (Q99607 whole entry): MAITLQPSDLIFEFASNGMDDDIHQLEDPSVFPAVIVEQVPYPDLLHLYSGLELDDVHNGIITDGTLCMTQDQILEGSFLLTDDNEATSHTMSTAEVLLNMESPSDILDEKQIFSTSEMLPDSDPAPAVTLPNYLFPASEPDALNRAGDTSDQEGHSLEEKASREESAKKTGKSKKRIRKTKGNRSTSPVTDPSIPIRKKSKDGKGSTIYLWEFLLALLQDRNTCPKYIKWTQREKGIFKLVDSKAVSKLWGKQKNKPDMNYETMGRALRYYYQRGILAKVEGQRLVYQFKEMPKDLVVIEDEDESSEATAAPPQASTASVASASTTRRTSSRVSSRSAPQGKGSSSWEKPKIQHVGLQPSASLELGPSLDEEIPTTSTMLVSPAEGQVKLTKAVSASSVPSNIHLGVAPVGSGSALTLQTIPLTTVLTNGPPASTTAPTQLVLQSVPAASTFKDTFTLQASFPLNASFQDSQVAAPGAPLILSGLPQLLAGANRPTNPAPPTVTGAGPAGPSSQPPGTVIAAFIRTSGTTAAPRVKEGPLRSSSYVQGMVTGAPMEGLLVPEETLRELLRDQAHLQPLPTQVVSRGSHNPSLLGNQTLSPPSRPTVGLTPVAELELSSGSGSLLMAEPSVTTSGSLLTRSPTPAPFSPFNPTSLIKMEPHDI
In short: as §1

ELK4 = molecular target: T9, ELK4 (Homo sapiens, UniProt P28324-2 1-405); details: protein: recombinant; tags: N-terminal GST; dsDNA, one strand shown
T9 sequence: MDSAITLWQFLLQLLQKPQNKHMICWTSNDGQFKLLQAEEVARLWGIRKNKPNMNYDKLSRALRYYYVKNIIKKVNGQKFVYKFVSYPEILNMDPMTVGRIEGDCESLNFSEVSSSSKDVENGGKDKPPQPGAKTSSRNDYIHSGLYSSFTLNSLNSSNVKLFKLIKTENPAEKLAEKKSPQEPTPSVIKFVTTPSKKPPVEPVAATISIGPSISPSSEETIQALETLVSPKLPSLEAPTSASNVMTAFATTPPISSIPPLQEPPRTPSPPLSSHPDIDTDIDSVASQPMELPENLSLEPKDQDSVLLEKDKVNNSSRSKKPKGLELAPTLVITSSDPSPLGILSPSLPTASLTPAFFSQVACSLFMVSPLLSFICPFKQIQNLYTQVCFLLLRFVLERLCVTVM
In short: as §1

ETV2 = molecular target: T10, ETV2 (Homo sapiens, UniProt O00321 1-342); details: protein: recombinant; tags: N-terminal GST; dsDNA, one strand shown
T10 sequence: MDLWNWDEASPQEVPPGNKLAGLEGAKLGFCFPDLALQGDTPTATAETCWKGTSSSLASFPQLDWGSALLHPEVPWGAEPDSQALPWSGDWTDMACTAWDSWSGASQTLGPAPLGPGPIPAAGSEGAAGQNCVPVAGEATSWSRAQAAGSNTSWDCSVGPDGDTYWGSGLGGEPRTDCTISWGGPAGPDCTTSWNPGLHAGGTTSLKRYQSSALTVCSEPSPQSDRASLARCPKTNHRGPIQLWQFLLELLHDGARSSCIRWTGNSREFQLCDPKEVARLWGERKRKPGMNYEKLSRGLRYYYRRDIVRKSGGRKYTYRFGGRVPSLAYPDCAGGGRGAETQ
In short: as §1

ELF3 = molecular target: T11, ELF3 (Homo sapiens, UniProt P78545 1-371); details: protein: recombinant; tags: N-terminal GST; dsDNA, one strand shown
T11 sequence: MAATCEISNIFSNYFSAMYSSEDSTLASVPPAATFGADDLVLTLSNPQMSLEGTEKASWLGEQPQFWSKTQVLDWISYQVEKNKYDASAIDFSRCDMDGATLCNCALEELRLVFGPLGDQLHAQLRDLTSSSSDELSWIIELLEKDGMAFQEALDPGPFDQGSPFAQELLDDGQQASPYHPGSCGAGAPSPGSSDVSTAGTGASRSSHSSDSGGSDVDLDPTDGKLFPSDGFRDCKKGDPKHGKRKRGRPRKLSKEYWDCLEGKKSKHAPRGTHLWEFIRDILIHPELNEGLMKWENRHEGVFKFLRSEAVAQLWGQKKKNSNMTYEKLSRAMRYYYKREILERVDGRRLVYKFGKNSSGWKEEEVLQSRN
In short: as §1

CRX = CRX (Homo sapiens, UniProt O43186 1-299); details: protein: recombinant; tags: N-terminal GST; dsDNA, one strand shown
CRX, sequence (O43186 whole entry): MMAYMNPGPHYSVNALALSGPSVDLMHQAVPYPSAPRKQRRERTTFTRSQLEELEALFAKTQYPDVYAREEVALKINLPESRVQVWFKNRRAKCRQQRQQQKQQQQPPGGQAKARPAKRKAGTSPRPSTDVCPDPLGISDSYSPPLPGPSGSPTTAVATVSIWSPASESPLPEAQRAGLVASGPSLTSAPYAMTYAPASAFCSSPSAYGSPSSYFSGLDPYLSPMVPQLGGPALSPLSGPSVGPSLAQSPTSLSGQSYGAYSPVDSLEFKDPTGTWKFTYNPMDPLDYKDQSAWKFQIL
In short: as §1

ETV1 = ETV1 (Homo sapiens, UniProt P50549 1-477); details: protein: recombinant; tags: N-terminal GST; dsDNA, one strand shown
ETV1, sequence (P50549 whole entry): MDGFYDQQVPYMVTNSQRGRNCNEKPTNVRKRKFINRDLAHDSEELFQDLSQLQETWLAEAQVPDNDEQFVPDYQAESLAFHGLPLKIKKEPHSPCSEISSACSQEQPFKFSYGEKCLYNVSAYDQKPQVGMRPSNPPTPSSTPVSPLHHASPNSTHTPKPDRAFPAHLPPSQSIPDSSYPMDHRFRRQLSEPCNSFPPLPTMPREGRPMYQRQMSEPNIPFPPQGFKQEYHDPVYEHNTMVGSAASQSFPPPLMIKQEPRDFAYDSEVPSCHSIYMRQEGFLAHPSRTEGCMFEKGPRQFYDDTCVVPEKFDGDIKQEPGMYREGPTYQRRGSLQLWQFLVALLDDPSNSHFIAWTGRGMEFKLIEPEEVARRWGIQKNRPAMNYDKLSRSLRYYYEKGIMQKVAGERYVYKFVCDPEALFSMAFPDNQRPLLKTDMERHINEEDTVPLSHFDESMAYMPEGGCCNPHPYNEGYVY
In short: as §1

Sequence: CACTAA
- binding signal (FLI1): 1.09 fold enrichment (6-mer frequency, TF over GST control)
- binding signal (ELK1): 1.21 fold enrichment (6-mer frequency, TF over GST control)
- binding signal (GABPA): 1.11 fold enrichment (6-mer frequency, TF over GST control)
- binding signal (ERG): 1.1 fold enrichment (6-mer frequency, TF over GST control)
- binding signal (ELF1): 1.18 fold enrichment (6-mer frequency, TF over GST control)
- binding signal (EHF): 1.21 fold enrichment (6-mer frequency, TF over GST control)
- binding signal (SPI1): 1.19 fold enrichment (6-mer frequency, TF over GST control)
- binding signal (SPIB): 1.18 fold enrichment (6-mer frequency, TF over GST control)
- binding signal (ELK3): 1.18 fold enrichment (6-mer frequency, TF over GST control)
- binding signal (FEV): 1.12 fold enrichment (6-mer frequency, TF over GST control)
- binding signal (ETV5): 1.13 fold enrichment (6-mer frequency, TF over GST control)
- binding signal (HSF1): 1.29 fold enrichment (6-mer frequency, TF over GST control)
- binding signal (SPIC): 1.25 fold enrichment (6-mer frequency, TF over GST control)
- binding signal (ELF4): 1.2 fold enrichment (6-mer frequency, TF over GST control)
- binding signal (ELK4): 1.2 fold enrichment (6-mer frequency, TF over GST control)
- binding signal (ETV2): 1.2 fold enrichment (6-mer frequency, TF over GST control)
- binding signal (ELF3): 1.3 fold enrichment (6-mer frequency, TF over GST control)
- binding signal (CRX): 1.67 fold enrichment (6-mer frequency, TF over GST control)
- binding signal (ETV1): 1.12 fold enrichment (6-mer frequency, TF over GST control)
